Consider 32 compounds from PubChem BioAssay (EPA / NIEHS).

Assay [1] concerns the target Bile acid receptor (Homo sapiens) (UniProt Q96RI1). As to the kind of experiment: ATG_FXR_TRANS: Attagene TRANS-FACTORIAL HepG2 Assay for Farnesoid X Receptor (FXR) (AID 2282979).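 Note: hits raise reporter mRNA above DMSO so AC50 marks FXR activation.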 The conditions noted are these: HepG2 Attagene TRANS FXR-GAL4 reporter transcription. Put shortly:
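Transient transfection of HepG2 with multiplexed GAL4-UAS reporter units; exogenous FXR-GAL4 chimera. Dose 24 h → TriZol RNA → oligo(dT) RT → PCR, 6-FAM primer extension, HpaI cut → CE. Gain vs DMSO.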

The target in assay [2] is Oxysterols receptor LXR-alpha (Homo sapiens) (UniProt Q13133). As to the kind of experiment: ATG_LXRa_TRANS: Attagene TRANS-FACTORIAL HepG2 Assay for human Liver X Receptor alpha (LXRa) (AID 2282980). Conditions: HepG2 Attagene TRANS reporter, LXRa transactivation. Summed up: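 Transfect HepG2 with GAL4-UAS multiplex reporter constructs (TRANS format, chimeric receptor-GAL4); treat 24 h; extract RNA, reverse-transcribe, PCR-amplify, FAM-label, HpaI-digest; resolve fragments by capillary electrophoresis. Upward response vs DMSO.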

For assay [3], the target named is Oxysterols receptor LXR-beta (Homo sapiens) (UniProt P55055). Put plainly: ATG_LXRb_TRANS: Attagene TRANS-FACTORIAL HepG2 Assay for human Liver X Receptor beta (LXRb) (AID 2282981). The conditions noted are these: HepG2 Attagene TRANS GAL4-LXRb reporter, mRNA. Summed up: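 Cells: HepG2, transiently transfected with GAL4-UAS reporter units plus LXRb-Gal4 fusion. Treatment: 24 h. Detection: reporter mRNA by RT-PCR, 6-FAM labelling, HpaI digestion, capillary electrophoresis.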

The target in assay [4] is Hepatocyte nuclear factor 4-alpha (Homo sapiens) (UniProt P41235). Put plainly: ATG_HNF4a_TRANS: Attagene TRANS-FACTORIAL HepG2 Assay for human Hepatocyte Nuclear Factor 4 alpha (HNF4a) (AID 2282982). The conditions noted are these: HepG2 HNF4a transactivation reporter, mRNA readout. Put shortly: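 Transfected HepG2 reporter cells are dosed for 24 h; reporter RNA is reverse-transcribed, amplified, fluorescently labelled and HpaI-digested before CE sizing. Positive-direction fit against DMSO.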

Assay [5] in a line: ATG_M_32_TRANS: Attagene TRANS-FACTORIAL HepG2 Assay for M32 Transcription Factor (Internal Marker) (AID 2282984).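 Note: transcript level of a background control reporter unit measured by RT-PCR and capillary electrophoresis.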 The conditions noted are these: HepG2 Attagene TRANS M32 internal marker reporter. Summed up:
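Using transiently transfected HepG2 cells exposed to test chemicals for 24 h, reporter transcripts are converted to labelled cDNA fragments and quantified by capillary electrophoresis. DMSO defines the activity baseline.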

Assay [6] addresses Transcriptional activator Myb (Homo sapiens) (UniProt P10242). As to the kind of experiment: ATG_Myb_CIS: Attagene CIS-FACTORIAL HepG2 Assay for human Myeloblastosis (Myb) Proto-Oncogene Transcription Factor (AID 2282986; active = hit-call score of the fitted dose curve at least 0.9, where 1 is the maximum; inactive = score below 0.9). The conditions noted are these: HepG2 Attagene CIS-FACTORIAL Myb reporter transcription; actives raise or lower the signal. Put shortly: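 HepG2 cells were transiently transfected with cis-regulated multiple reporter transcription units reflecting endogenous Myb activity, then exposed to compound for 24 hours. Reporter mRNA was measured by RT-PCR with capillary electrophoresis; bidirectional fitting versus DMSO baseline.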

In assay [7] the target is Nuclear respiratory factor 1 (Homo sapiens) (UniProt Q16656). Put plainly: ATG_NRF1_CIS: Attagene CIS-FACTORIAL HepG2 Assay for human Nuclear Respiratory Factor 1 (NRF1) Orphan Gene (AID 2282987; active = hit-call score of the fitted dose curve at least 0.9, where 1 is the maximum; inactive = score below 0.9). Conditions: HepG2 NRF1 cis-element reporter, Attagene multiplex; actives raise or lower the signal. Summed up:
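HepG2 cells transiently transfected with multiple reporter transcription units under cis-regulatory promoter control, so endogenous transcription-factor activity is read. After 24 h compound exposure, reporter mRNA quantified by RT-PCR, fluorescent labelling, HpaI digestion and capillary electrophoresis; bidirectional fitting versus DMSO.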

Assay [8] addresses Glucocorticoid receptor (Homo sapiens) (UniProt P04150). Put plainly: ATG_GR_TRANS: Attagene TRANS-FACTORIAL HepG2 Assay for human Glucocorticoid Receptor (GR) (AID 2282978).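 Note: activators score as hits since higher reporter transcript over DMSO is fitted.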 Conditions: HepG2 Attagene TRANS GR reporter, mRNA transcription. Summed up:
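HepG2 cells transiently transfected with multiplexed reporter units in which chimeric NR-GAL4 proteins drive GAL4-UAS reporters; 24 h compound exposure. Reporter mRNA measured by RT-PCR, 6-FAM labelling, HpaI digestion and capillary electrophoresis; gain-of-signal fitted versus DMSO.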

Assay [9] can be described thus: ATG_M_06_TRANS: Attagene TRANS-FACTORIAL HepG2 Assay for M06 Transcription Factor (Internal Marker) (AID 2282983).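 Note: reporter transcript level by RT-PCR then capillary electrophoresis fluorescence.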 The conditions noted are these: HepG2 Attagene TRANS M06 internal marker reporter. Summed up: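 Transfect HepG2 with MRTUs → dose compounds 24 h → isolate RNA, oligo(dT) RT → PCR with reporter primers → 6-FAM primer extension → HpaI digest → CE fragment analysis. Positive direction vs DMSO.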

Assay [10] has as its target Nuclear receptor subfamily 4 group A member 2 (Homo sapiens) (UniProt P43354). As to the kind of experiment: ATG_NURR1_TRANS: Attagene TRANS-FACTORIAL HepG2 Assay for human Nuclear Receptor Related Protein 1 (NURR1) (AID 2282985). Conditions: HepG2 Attagene TRANS reporter, mRNA readout. Put shortly:
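Cells: HepG2, transiently transfected. Exposure: 24 h. Detection: fluorescence of labelled RT-PCR products separated by capillary electrophoresis; upward fit versus DMSO.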

Inconclusive results are not listed. The source made the active and inactive calls. Rule for the calls, unless noted: active = hit-call score of the fitted dose curve at least 0.9, where 1 is the maximum; inconclusive = response in the unintended direction; inactive = score below 0.9.

Sequence of Transcriptional activator Myb (Homo sapiens) (P10242 whole entry, looked up): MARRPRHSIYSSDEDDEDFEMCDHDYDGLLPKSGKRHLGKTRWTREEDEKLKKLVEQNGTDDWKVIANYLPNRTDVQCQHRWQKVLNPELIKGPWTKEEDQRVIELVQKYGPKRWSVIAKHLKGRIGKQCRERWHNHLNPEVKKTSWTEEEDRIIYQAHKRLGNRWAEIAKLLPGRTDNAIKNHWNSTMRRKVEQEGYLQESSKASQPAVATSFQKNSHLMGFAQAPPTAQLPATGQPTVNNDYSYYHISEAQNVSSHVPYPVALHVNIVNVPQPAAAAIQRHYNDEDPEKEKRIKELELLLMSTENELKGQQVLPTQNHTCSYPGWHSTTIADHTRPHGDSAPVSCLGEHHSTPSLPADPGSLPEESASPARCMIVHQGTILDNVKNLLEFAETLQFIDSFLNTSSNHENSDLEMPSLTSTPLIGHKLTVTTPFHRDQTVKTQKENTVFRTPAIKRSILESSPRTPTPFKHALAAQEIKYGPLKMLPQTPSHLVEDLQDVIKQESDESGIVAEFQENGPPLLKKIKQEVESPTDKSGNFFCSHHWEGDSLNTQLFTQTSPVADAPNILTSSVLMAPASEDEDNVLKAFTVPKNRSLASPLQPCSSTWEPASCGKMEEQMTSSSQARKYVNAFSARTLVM
Sequence of Bile acid receptor (Homo sapiens) (Q96RI1 whole entry, looked up, the tested form may be a part): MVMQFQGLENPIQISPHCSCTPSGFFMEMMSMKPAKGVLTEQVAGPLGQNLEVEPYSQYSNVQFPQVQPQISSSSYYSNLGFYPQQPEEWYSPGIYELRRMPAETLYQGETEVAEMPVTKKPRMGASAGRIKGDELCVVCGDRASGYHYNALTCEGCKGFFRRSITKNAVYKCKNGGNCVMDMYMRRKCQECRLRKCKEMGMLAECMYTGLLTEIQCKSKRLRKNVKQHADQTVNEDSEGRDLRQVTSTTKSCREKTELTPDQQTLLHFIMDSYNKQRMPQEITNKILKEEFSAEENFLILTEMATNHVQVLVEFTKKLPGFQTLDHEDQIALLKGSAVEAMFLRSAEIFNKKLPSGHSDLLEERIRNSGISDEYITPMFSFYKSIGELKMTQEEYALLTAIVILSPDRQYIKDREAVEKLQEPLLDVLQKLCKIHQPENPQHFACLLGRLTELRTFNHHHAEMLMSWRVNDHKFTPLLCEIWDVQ
Sequence of Oxysterols receptor LXR-beta (Homo sapiens) (P55055 whole entry, looked up, the tested form may be a part): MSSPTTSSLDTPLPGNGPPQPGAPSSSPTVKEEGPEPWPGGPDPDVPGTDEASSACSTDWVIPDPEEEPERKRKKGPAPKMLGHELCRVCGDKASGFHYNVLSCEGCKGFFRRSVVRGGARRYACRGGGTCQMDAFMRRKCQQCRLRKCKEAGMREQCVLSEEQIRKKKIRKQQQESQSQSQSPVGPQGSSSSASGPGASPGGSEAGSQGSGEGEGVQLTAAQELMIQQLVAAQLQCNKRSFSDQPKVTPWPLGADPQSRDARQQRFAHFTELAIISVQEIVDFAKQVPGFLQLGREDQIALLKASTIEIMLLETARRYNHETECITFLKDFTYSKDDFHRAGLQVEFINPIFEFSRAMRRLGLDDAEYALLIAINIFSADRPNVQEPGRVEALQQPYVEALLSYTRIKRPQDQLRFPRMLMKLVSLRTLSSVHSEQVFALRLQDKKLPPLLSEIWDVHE
Sequence of Nuclear respiratory factor 1 (Homo sapiens) (Q16656 whole entry, looked up): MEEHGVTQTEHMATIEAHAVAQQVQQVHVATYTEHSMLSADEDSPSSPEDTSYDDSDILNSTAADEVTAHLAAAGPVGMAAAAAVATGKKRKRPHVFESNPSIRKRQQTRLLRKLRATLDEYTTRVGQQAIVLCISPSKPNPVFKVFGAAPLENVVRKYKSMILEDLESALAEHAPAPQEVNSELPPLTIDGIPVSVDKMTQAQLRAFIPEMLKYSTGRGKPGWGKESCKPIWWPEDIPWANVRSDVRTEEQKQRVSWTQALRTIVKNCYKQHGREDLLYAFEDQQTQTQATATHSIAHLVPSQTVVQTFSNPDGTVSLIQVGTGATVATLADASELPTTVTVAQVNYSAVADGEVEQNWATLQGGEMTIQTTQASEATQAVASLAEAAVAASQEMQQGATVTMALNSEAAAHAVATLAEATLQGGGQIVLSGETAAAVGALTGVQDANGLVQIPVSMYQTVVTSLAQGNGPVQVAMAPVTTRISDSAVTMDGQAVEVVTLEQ
Sequence of Hepatocyte nuclear factor 4-alpha (Homo sapiens) (P41235 whole entry, looked up): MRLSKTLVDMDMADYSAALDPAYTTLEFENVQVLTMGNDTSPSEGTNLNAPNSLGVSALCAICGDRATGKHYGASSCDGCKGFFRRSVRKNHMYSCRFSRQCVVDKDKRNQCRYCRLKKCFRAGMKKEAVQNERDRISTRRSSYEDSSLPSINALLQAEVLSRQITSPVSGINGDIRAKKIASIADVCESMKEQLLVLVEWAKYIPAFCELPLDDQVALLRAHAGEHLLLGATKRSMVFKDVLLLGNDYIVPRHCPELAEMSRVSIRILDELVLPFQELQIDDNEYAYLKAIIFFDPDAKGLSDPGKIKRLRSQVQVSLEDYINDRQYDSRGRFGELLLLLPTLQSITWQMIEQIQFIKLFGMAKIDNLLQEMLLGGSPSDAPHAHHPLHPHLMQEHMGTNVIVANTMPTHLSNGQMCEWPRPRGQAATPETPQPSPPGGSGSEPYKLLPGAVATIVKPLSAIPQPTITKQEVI
Sequence of Oxysterols receptor LXR-alpha (Homo sapiens) (Q13133 whole entry, looked up, the tested form may be a part): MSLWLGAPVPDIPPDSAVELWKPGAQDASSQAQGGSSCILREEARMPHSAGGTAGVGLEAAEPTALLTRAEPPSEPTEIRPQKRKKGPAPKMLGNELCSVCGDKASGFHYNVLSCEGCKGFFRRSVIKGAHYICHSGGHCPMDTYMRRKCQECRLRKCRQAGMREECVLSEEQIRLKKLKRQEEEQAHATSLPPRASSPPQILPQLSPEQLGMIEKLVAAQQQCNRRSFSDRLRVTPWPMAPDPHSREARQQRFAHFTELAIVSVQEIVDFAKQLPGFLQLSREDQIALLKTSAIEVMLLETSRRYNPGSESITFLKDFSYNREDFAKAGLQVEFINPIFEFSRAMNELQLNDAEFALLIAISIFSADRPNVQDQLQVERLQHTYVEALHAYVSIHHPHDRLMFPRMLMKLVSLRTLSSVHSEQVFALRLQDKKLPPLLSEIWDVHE
Sequence of Nuclear receptor subfamily 4 group A member 2 (Homo sapiens) (P43354 whole entry, looked up): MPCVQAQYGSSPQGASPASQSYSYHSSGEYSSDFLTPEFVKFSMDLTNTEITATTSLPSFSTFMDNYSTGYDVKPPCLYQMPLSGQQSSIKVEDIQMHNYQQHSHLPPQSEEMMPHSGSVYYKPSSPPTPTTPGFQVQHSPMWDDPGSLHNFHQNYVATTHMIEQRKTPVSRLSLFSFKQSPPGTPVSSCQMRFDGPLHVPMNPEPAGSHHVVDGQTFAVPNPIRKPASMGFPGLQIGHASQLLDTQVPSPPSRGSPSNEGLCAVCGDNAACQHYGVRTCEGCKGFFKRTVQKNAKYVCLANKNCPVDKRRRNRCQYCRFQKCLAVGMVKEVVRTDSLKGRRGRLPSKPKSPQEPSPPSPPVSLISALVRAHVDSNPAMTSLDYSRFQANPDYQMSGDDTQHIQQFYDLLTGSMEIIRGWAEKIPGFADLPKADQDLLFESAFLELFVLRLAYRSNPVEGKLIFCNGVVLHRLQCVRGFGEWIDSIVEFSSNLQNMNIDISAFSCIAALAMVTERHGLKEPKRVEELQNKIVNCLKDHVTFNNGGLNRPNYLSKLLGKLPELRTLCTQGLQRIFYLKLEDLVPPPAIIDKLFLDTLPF
Sequence of Glucocorticoid receptor (Homo sapiens) (P04150 whole entry, looked up, the tested form may be a part): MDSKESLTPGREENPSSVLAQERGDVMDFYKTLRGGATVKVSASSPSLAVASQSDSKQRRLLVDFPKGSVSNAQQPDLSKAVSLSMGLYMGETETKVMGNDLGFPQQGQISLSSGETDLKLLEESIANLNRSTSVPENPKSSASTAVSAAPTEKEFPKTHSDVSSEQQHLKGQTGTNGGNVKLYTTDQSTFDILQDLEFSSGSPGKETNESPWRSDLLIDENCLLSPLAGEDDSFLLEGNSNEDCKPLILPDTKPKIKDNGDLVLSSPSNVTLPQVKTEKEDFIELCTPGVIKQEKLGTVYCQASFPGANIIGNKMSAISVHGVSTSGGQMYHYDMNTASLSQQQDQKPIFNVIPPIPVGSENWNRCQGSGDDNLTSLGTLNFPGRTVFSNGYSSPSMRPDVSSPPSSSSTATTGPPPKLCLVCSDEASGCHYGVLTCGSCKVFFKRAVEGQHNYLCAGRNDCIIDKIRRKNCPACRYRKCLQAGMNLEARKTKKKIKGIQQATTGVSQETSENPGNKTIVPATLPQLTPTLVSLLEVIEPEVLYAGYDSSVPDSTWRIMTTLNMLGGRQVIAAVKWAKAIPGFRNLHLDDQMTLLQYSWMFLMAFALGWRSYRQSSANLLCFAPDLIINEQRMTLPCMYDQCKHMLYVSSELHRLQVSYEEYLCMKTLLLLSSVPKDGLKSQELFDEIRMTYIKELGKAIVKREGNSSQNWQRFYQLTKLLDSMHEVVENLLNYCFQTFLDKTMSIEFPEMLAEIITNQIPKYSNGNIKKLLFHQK

With `CC(C)=CCCC(C)C=O` (stereo not drawn), the compound was classed as inactive in [1], in [2], in assay [3], in assay [4], in [5] and in assay [6]. Moreover, the outcome in assay [7] was inactive.

In the case of `OCCCS`, the call in assay [8], in [4], in assay [5], in assay [6] and in assay [7] was inactive.

With `C(=CC=Nc1ccccc1)C=CNc1ccccc1`, the compound was called inactive in [1], in assay [2], in [3], in assay [9], in assay [5] and in [10]. Also, the outcome in assay [6] and in assay [7] was inactive.

Turning to `c1ccc2c(c1)ccc1ncccc12`, the compound was called inactive in assay [8], in assay [4], in assay [10], in [6] and in [7].

Regarding `CCCCCCCCCCCSCC(=O)O`, the call in [8], in assay [9], in assay [5] and in assay [6] was inactive. Besides, the results for the half-maximal activity concentration (AC50) in [10] and in assay [7] were 23 µM (active) and 77.7 µM (active), respectively.

With `Cc1ccc(N)c([N+](=O)[O-])c1`, the compound was classed as inactive in assay [8], in assay [4], in assay [6] and in [7].

As for `O=Nc1ccc(O)cc1`, the outcome in assay [8], in [4], in [5], in [10], in [6] and in [7] was inactive.

In the case of `CCCCC(CC)COCC1CO1` (stereo not drawn), the compound was classed as inactive in [8], in [4], in [9], in assay [5], in assay [6] and in assay [7].

On to `N=c1ccn2c(n1)O[C@H]1[C@H](O)[C@@H](CO)O[C@H]12`, for which the compound was called inactive in assay [8], in [3], in [5], in assay [6] and in assay [7].

On to `O=S(=O)(O)c1cc(S(=O)(=O)O)c2ccc3c(S(=O)(=O)O)cc(S(=O)(=O)O)c4ccc1c2c43`, for which the call in [1], in assay [2], in [3], in assay [4], in assay [9] and in assay [5] was inactive. Also, the compound was called inactive in assay [10], in assay [6] and in assay [7].

`c1cc(C(c2ccc(OCC3CO3)cc2)C(c2ccc(OCC3CO3)cc2)c2ccc(OCC3CO3)cc2)ccc1OCC1CO1` (stereo not drawn): the outcome in [8], in assay [9], in assay [5], in [6] and in [7] was inactive.

For `CC(=O)OCC(C)OC(C)=O` (stereo not drawn), the call in assay [1], in [2], in [3], in assay [4], in [5] and in assay [6] was inactive. Further, the compound was classed as inactive in assay [7].

As for `CCCCCCCCCCCCCCCC[N+](C)(C)CC`, the outcome in assay [1], in assay [2], in [3], in assay [9], in [5] and in [10] was inactive. Besides, the compound was called inactive in assay [6]. Besides, the AC50 in assay [4] was 11 µM (active); in [7], 9.68 µM (active).

Take `Cc1ccc(C(C)c2ccc(C)c(C)c2)cc1C`: the call in assay [8] and in [7] was inactive. Moreover, the AC50 in assay [6] was 125 µM (active).

On to `SCCc1cnccn1`, for which the compound was called inactive in [8], in assay [4], in assay [9], in assay [10], in [6] and in [7].

Consider `C=C1C2CCC(C2)C1(C)C` (stereo not drawn), for which the result in assay [8], in assay [10], in [6] and in assay [7] was inactive.

Turning to `CCCCCCCCC(=O)OCC`, the result in assay [8], in assay [5], in assay [10] and in assay [7] was inactive.

Take `O=c1c2ccccc2oc2ccccc12`: the compound was classed as inactive in assay [8], in assay [4], in assay [6] and in assay [7].

In the case of `OC1CCCCCCCCCCC1`, the compound was called inactive in assay [8], in [9] and in [7].

With `COC(=O)c1cc(Cl)ccc1[N+](=O)[O-]`, the outcome in [8], in assay [5], in assay [6] and in assay [7] was inactive.

Take `CCC(CC)C(=O)O`: the call in assay [8], in [4] and in [7] was inactive.

Regarding `O=C1CCCCCCCCCCC(=O)OCCO1`, the compound was called inactive in [8], in [9], in assay [6] and in [7].

With `CCCCCCCC/C=C\CCCCCCCC(=O)OCCO`, the compound was classed as inactive in assay [8], in assay [4], in [9], in assay [5], in [10] and in assay [6]. Further, the compound was classed as inactive in assay [7].

For `CC1=Nc2ccc3ccccc3c2C1(C)C`, the result in assay [1], in assay [2], in assay [3], in assay [4], in assay [5] and in assay [10] was inactive. In addition, the call in assay [6] and in assay [7] was inactive.

Take `C=C(C)C(=O)OCCOc1ccccc1`: the outcome in assay [8], in [4], in [9], in assay [6] and in assay [7] was inactive.

Take `CC(C)C(=O)C(C)C`: the outcome in [8], in assay [4], in [9], in [5], in [10] and in [6] was inactive. Further, the call in assay [7] was inactive.

With `CCCCC(CC)COC(=O)c1ccccc1` (stereo not drawn), the compound was called inactive in [8], in [5], in [6] and in assay [7].

As for `NC(=O)C1CO1` (stereo not drawn), the result in assay [8], in assay [4], in [5], in [6] and in assay [7] was inactive.

With `Nc1cccc(C(F)(F)F)c1`, the compound was called inactive in assay [1], in [2], in assay [3], in assay [9], in assay [5] and in [10]. In addition, the compound was classed as inactive in assay [6] and in [7].

Turning to `CC(=O)CC(N)=O`, the result in assay [8], in [4], in assay [9], in assay [5] and in assay [7] was inactive.

For the compound `CC(=O)C=CC1C(C)=CCC(C)C1(C)C` (stereo not drawn), the compound was called inactive in [8], in assay [4], in assay [9], in assay [5], in [10] and in [6]. The outcome in assay [7] was inactive.

Regarding `O=[N+]([O-])c1ccc(CO)cc1`, the call in assay [8], in assay [9], in assay [5], in [10] and in assay [7] was inactive.

By AC50 is commonly meant the concentration at which the activity in the assay is half-maximal.
